Test results published in the supplement of paper PMC4466140.

biological target: AgAbp1; assay: SPOT peptide array binding signal intensity (averaged, normalized) (arbitrary units (background-subtracted, floor 0; scale differs between SH3 domains)); higher = stronger binding of the SH3 domain to the peptide
Outline: (§1)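 To measure binding, SH3 domains from four yeast species were fused to GST, expressed in E. coli BL21(DE3) and purified on glutathione Sepharose. Each domain was incubated at 10 μg/ml overnight at 4°C on cellulose membranes with synthetic 15-mer peptides whose cysteines were replaced by serines. Anti-GST antibody, an HRP anti-mouse secondary and luminol were used for detection, and images were quantified with Genespotter. Reported binding signal is normalized, background-subtracted spot intensity averaged over replicates, in arbitrary units that differ between domains.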

Row | Binder | SPOT peptide array binding signal intensity
1 | RRARRQMGIPTISQV | 125

biological target: AgBbc1; assay: as above
Outline: as §1

Row | Binder | SPOT peptide array binding signal intensity
2 | RRARRQMGIPTISQV | 71.8

biological target: AgBem1-D1; assay: as above
Outline: as §1

Row | Binder | SPOT peptide array binding signal intensity
3 | RRARRQMGIPTISQV | 252

biological target: AgBzz1-D1; assay: as above
Outline: as §1

Row | Binder | SPOT peptide array binding signal intensity
4 | RRARRQMGIPTISQV | 41

biological target: AgBzz1-D2; assay: as above
Outline: as §1

Row | Binder | SPOT peptide array binding signal intensity
5 | RRARRQMGIPTISQV | 35

biological target: AgCyk3; assay: as above
Outline: as §1

Row | Binder | SPOT peptide array binding signal intensity
6 | RRARRQMGIPTISQV | 5

biological target: AgFus1; assay: as above
Outline: as §1

Row | Binder | SPOT peptide array binding signal intensity
7 | RRARRQMGIPTISQV | 716

biological target: AgHof1; assay: as above
Outline: as §1

Row | Binder | SPOT peptide array binding signal intensity
8 | RRARRQMGIPTISQV | 83.8

biological target: AgHse1; assay: as above
Outline: as §1

Row | Binder | SPOT peptide array binding signal intensity
9 | RRARRQMGIPTISQV | 854

biological target: AgLsb1; assay: as above
Outline: as §1

Row | Binder | SPOT peptide array binding signal intensity
10 | RRARRQMGIPTISQV | 9.75

biological target: AgLsb4; assay: as above
Outline: as §1

Row | Binder | SPOT peptide array binding signal intensity
11 | RRARRQMGIPTISQV | 138

biological target: AgMyo5; assay: as above
Outline: as §1

Row | Binder | SPOT peptide array binding signal intensity
12 | RRARRQMGIPTISQV | 5

biological target: AgNbp2; assay: as above
Outline: as §1

Row | Binder | SPOT peptide array binding signal intensity
13 | RRARRQMGIPTISQV | 724

biological target: AgRvs167; assay: as above
Outline: as §1

Row | Binder | SPOT peptide array binding signal intensity
14 | RRARRQMGIPTISQV | 10.7

biological target: AgSho1; assay: as above
Outline: as §1

Row | Binder | SPOT peptide array binding signal intensity
15 | RRARRQMGIPTISQV | 287

biological target: AgSla1-D1-D2; assay: as above
Outline: as §1

Row | Binder | SPOT peptide array binding signal intensity
16 | RRARRQMGIPTISQV | 99.5

biological target: AgSla1-D3; assay: as above
Outline: as §1

Row | Binder | SPOT peptide array binding signal intensity
17 | RRARRQMGIPTISQV | 14.5

biological target: CaAbp1-D1; assay: as above
Outline: as §1

Row | Binder | SPOT peptide array binding signal intensity
18 | RRARRQMGIPTISQV | 514

biological target: CaAbp1-D2; assay: as above
Outline: as §1

Row | Binder | SPOT peptide array binding signal intensity
19 | RRARRQMGIPTISQV | 941

biological target: CaBbc1; assay: as above
Outline: as §1

Row | Binder | SPOT peptide array binding signal intensity
20 | RRARRQMGIPTISQV | 197

biological target: CaBem1-D1; assay: as above
Outline: as §1

Row | Binder | SPOT peptide array binding signal intensity
21 | RRARRQMGIPTISQV | 299

biological target: CaBzz1-D1; assay: as above
Outline: as §1

Row | Binder | SPOT peptide array binding signal intensity
22 | RRARRQMGIPTISQV | 98.5

biological target: CaBzz1-D2; assay: as above
Outline: as §1

Row | Binder | SPOT peptide array binding signal intensity
23 | RRARRQMGIPTISQV | 115

biological target: CaCyk3; assay: as above
Outline: as §1

Row | Binder | SPOT peptide array binding signal intensity
24 | RRARRQMGIPTISQV | 25.5

biological target: CaFus1; assay: as above
Outline: as §1

Row | Binder | SPOT peptide array binding signal intensity
25 | RRARRQMGIPTISQV | 657

biological target: CaHof1; assay: as above
Outline: as §1

Row | Binder | SPOT peptide array binding signal intensity
26 | RRARRQMGIPTISQV | ≤ 0

biological target: CaHse1; assay: as above
Outline: as §1

Row | Binder | SPOT peptide array binding signal intensity
27 | RRARRQMGIPTISQV | 278

biological target: CaLsb1; assay: as above
Outline: as §1

Row | Binder | SPOT peptide array binding signal intensity
28 | RRARRQMGIPTISQV | 2.25

biological target: CaLsb4; assay: as above
Outline: as §1

Row | Binder | SPOT peptide array binding signal intensity
29 | RRARRQMGIPTISQV | 806

biological target: CaMyo5; assay: as above
Outline: as §1

Row | Binder | SPOT peptide array binding signal intensity
30 | RRARRQMGIPTISQV | 12.5

biological target: CaNbp2; assay: as above
Outline: as §1

Row | Binder | SPOT peptide array binding signal intensity
31 | RRARRQMGIPTISQV | 1560

biological target: CaRvs167; assay: as above
Outline: as §1

Row | Binder | SPOT peptide array binding signal intensity
32 | RRARRQMGIPTISQV | 58

biological target: CaRvs167-3; assay: as above
Outline: as §1

Row | Binder | SPOT peptide array binding signal intensity
33 | RRARRQMGIPTISQV | 89.8

biological target: CaSho1; assay: as above
Outline: as §1

Row | Binder | SPOT peptide array binding signal intensity
34 | RRARRQMGIPTISQV | 758

biological target: CaSla1-D1-D2; assay: as above
Outline: as §1

Row | Binder | SPOT peptide array binding signal intensity
35 | RRARRQMGIPTISQV | 385

biological target: CaSla1-D3; assay: as above
Outline: as §1

Row | Binder | SPOT peptide array binding signal intensity
36 | RRARRQMGIPTISQV | 104

biological target: ScAbp1; assay: as above
Outline: as §1

Row | Binder | SPOT peptide array binding signal intensity
37 | RRARRQMGIPTISQV | 152

biological target: ScBbc1; assay: as above
Outline: as §1

Row | Binder | SPOT peptide array binding signal intensity
38 | RRARRQMGIPTISQV | 35.5

biological target: ScBem1-D1; assay: as above
Outline: as §1

Row | Binder | SPOT peptide array binding signal intensity
39 | RRARRQMGIPTISQV | 100

biological target: ScBzz1-D1; assay: as above
Outline: as §1

Row | Binder | SPOT peptide array binding signal intensity
40 | RRARRQMGIPTISQV | 11.5

biological target: ScBzz1-D2; assay: as above
Outline: as §1

Row | Binder | SPOT peptide array binding signal intensity
41 | RRARRQMGIPTISQV | 54.5

biological target: ScCyk3; assay: as above
Outline: as §1

Row | Binder | SPOT peptide array binding signal intensity
42 | RRARRQMGIPTISQV | 53.5

biological target: ScFus1; assay: as above
Outline: as §1

Row | Binder | SPOT peptide array binding signal intensity
43 | RRARRQMGIPTISQV | 671

biological target: ScHof1; assay: as above
Outline: as §1

Row | Binder | SPOT peptide array binding signal intensity
44 | RRARRQMGIPTISQV | 0.5

biological target: ScHse1; assay: as above
Outline: as §1

Row | Binder | SPOT peptide array binding signal intensity
45 | RRARRQMGIPTISQV | 2110

biological target: ScLsb1; assay: as above
Outline: as §1

Row | Binder | SPOT peptide array binding signal intensity
46 | RRARRQMGIPTISQV | 72.5

biological target: ScLsb2; assay: as above
Outline: as §1

Row | Binder | SPOT peptide array binding signal intensity
47 | RRARRQMGIPTISQV | 2

biological target: ScLsb3; assay: as above
Outline: as §1

Row | Binder | SPOT peptide array binding signal intensity
48 | RRARRQMGIPTISQV | 639

biological target: ScLsb4; assay: as above
Outline: as §1

Row | Binder | SPOT peptide array binding signal intensity
49 | RRARRQMGIPTISQV | 121

biological target: ScMyo3; assay: as above
Outline: as §1

Row | Binder | SPOT peptide array binding signal intensity
50 | RRARRQMGIPTISQV | 2.25

biological target: ScMyo5; assay: as above
Outline: as §1

Row | Binder | SPOT peptide array binding signal intensity
51 | RRARRQMGIPTISQV | 1.5

biological target: ScNbp2; assay: as above
Outline: as §1

Row | Binder | SPOT peptide array binding signal intensity
52 | RRARRQMGIPTISQV | 1060

biological target: ScPex13; assay: as above
Outline: as §1

Row | Binder | SPOT peptide array binding signal intensity
53 | RRARRQMGIPTISQV | 96.9

biological target: ScRvs167; assay: as above
Outline: as §1

Row | Binder | SPOT peptide array binding signal intensity
54 | RRARRQMGIPTISQV | 95

biological target: ScSho1; assay: as above
Outline: as §1

Row | Binder | SPOT peptide array binding signal intensity
55 | RRARRQMGIPTISQV | 978

biological target: ScSla1-D1-D2; assay: as above
Outline: as §1

Row | Binder | SPOT peptide array binding signal intensity
56 | RRARRQMGIPTISQV | 484

biological target: ScSla1-D3; assay: as above
Outline: as §1

Row | Binder | SPOT peptide array binding signal intensity
57 | RRARRQMGIPTISQV | 308

biological target: SpAbp1-D1; assay: as above
Outline: as §1

Row | Binder | SPOT peptide array binding signal intensity
58 | RRARRQMGIPTISQV | 416

biological target: SpBbc1; assay: as above
Outline: as §1

Row | Binder | SPOT peptide array binding signal intensity
59 | RRARRQMGIPTISQV | 12.2

biological target: SpBzz1-D1; assay: as above
Outline: as §1

Row | Binder | SPOT peptide array binding signal intensity
60 | RRARRQMGIPTISQV | 143

biological target: SpBzz1-D2; assay: as above
Outline: as §1

Row | Binder | SPOT peptide array binding signal intensity
61 | RRARRQMGIPTISQV | 4.25
62 | NPNRRAPRRPLSTQH | 32.2

biological target: SpCyk3; assay: as above
Outline: as §1

Row | Binder | SPOT peptide array binding signal intensity
63 | RRARRQMGIPTISQV | 3.5
64 | NPNRRAPRRPLSTQH | 1

biological target: SpHof1; assay: as above
Outline: as §1

Row | Binder | SPOT peptide array binding signal intensity
65 | RRARRQMGIPTISQV | 188
66 | NPNRRAPRRPLSTQH | 342

biological target: SpHof1-2; assay: as above
Outline: as §1

Row | Binder | SPOT peptide array binding signal intensity
67 | RRARRQMGIPTISQV | 71
68 | NPNRRAPRRPLSTQH | 8.5

biological target: SpHof1-3; assay: as above
Outline: as §1

Row | Binder | SPOT peptide array binding signal intensity
69 | RRARRQMGIPTISQV | 435
70 | NPNRRAPRRPLSTQH | 166

biological target: SpHse1; assay: as above
Outline: as §1

Row | Binder | SPOT peptide array binding signal intensity
71 | RRARRQMGIPTISQV | 1100
72 | NPNRRAPRRPLSTQH | 1390

biological target: SpLsb1; assay: as above
Outline: as §1

Row | Binder | SPOT peptide array binding signal intensity
73 | RRARRQMGIPTISQV | 7.5
74 | NPNRRAPRRPLSTQH | 11

biological target: SpLsb4; assay: as above
Outline: as §1

Row | Binder | SPOT peptide array binding signal intensity
75 | RRARRQMGIPTISQV | 642
76 | NPNRRAPRRPLSTQH | 906

biological target: SpMyo1; assay: as above
Outline: as §1

Row | Binder | SPOT peptide array binding signal intensity
77 | RRARRQMGIPTISQV | 13.5
78 | NPNRRAPRRPLSTQH | 84.5

biological target: SpNbp2; assay: as above
Outline: as §1

Row | Binder | SPOT peptide array binding signal intensity
79 | RRARRQMGIPTISQV | 1480
80 | NPNRRAPRRPLSTQH | 498

biological target: SpPex13; assay: as above
Outline: as §1

Row | Binder | SPOT peptide array binding signal intensity
81 | RRARRQMGIPTISQV | 86
82 | NPNRRAPRRPLSTQH | 48.5

biological target: SpRvs167; assay: as above
Outline: as §1

Row | Binder | SPOT peptide array binding signal intensity
83 | RRARRQMGIPTISQV | 50.2
84 | NPNRRAPRRPLSTQH | 17

biological target: SpSla1-D1-D2; assay: as above
Outline: as §1

Row | Binder | SPOT peptide array binding signal intensity
85 | RRARRQMGIPTISQV | 24.2
86 | NPNRRAPRRPLSTQH | 1

biological target: SpSla1-D3; assay: as above
Outline: as §1

Row | Binder | SPOT peptide array binding signal intensity
87 | RRARRQMGIPTISQV | 131
88 | NPNRRAPRRPLSTQH | 32
